# What was measured:
# Test in all cases: SPOT peptide array binding signal intensity (averaged, normalized) (arbitrary units (background-subtracted, floor 0; scale differs between SH3 domains)); higher = stronger binding of the SH3 domain to the peptide
# AgAbp1 = target: AgAbp1
# Summary of the method: (§1)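 GST-fused SH3 domains from four yeast species were expressed in E. coli BL21(DE3), purified on glutathione Sepharose and incubated at 10 μg/ml overnight at 4°C in TBS-based blocking buffer on cellulose membranes carrying synthetic 15-mer peptides, with cysteines replaced by serines. Bound protein was detected with anti-GST antibody, an HRP anti-mouse secondary and luminol, then imaged and quantified with Genespotter. Binding signal is the normalized, background-subtracted spot intensity averaged over replicates, in arbitrary units that differ between domains.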
# AgBbc1 = target: AgBbc1
# Summary of the method: as §1
# AgBem1-D1 = target: AgBem1-D1
# Summary of the method: as §1
# AgBzz1-D1 = target: AgBzz1-D1
# Summary of the method: as §1
# AgBzz1-D2 = target: AgBzz1-D2
# Summary of the method: as §1
# AgCyk3 = target: AgCyk3
# Summary of the method: as §1
# AgFus1 = target: AgFus1
# Summary of the method: as §1
# AgHof1 = target: AgHof1
# Summary of the method: as §1
# AgHse1 = target: AgHse1
# Summary of the method: as §1
# AgLsb1 = target: AgLsb1
# Summary of the method: as §1
# AgLsb4 = target: AgLsb4
# Summary of the method: as §1
# AgMyo5 = target: AgMyo5
# Summary of the method: as §1
# AgNbp2 = target: AgNbp2
# Summary of the method: as §1
# AgRvs167 = target: AgRvs167
# Summary of the method: as §1
# AgSho1 = target: AgSho1
# Summary of the method: as §1
# AgSla1-D1-D2 = target: AgSla1-D1-D2
# Summary of the method: as §1
# AgSla1-D3 = target: AgSla1-D3
# Summary of the method: as §1
# CaAbp1-D1 = target: CaAbp1-D1
# Summary of the method: as §1
# CaAbp1-D2 = target: CaAbp1-D2
# Summary of the method: as §1
# CaBbc1 = target: CaBbc1
# Summary of the method: as §1
# CaBem1-D1 = target: CaBem1-D1
# Summary of the method: as §1
# CaBzz1-D1 = target: CaBzz1-D1
# Summary of the method: as §1
# CaBzz1-D2 = target: CaBzz1-D2
# Summary of the method: as §1
# CaCyk3 = target: CaCyk3
# Summary of the method: as §1
# CaFus1 = target: CaFus1
# Summary of the method: as §1
# CaHof1 = target: CaHof1
# Summary of the method: as §1
# CaHse1 = target: CaHse1
# Summary of the method: as §1
# CaLsb1 = target: CaLsb1
# Summary of the method: as §1
# CaLsb4 = target: CaLsb4
# Summary of the method: as §1
# CaMyo5 = target: CaMyo5
# Summary of the method: as §1
# CaNbp2 = target: CaNbp2
# Summary of the method: as §1
# CaRvs167 = target: CaRvs167
# Summary of the method: as §1
# CaRvs167-3 = target: CaRvs167-3
# Summary of the method: as §1
# CaSho1 = target: CaSho1
# Summary of the method: as §1
# CaSla1-D1-D2 = target: CaSla1-D1-D2
# Summary of the method: as §1
# CaSla1-D3 = target: CaSla1-D3
# Summary of the method: as §1
# ScAbp1 = target: ScAbp1
# Summary of the method: as §1
binder,measurement,setting,value
MTKTPETSPPKRPMG,SPOT peptide array binding signal intensity,AgAbp1,≤ 0
same,SPOT peptide array binding signal intensity,AgBbc1,5.25
same,SPOT peptide array binding signal intensity,AgBem1-D1,66.5
same,SPOT peptide array binding signal intensity,AgBzz1-D1,22
same,SPOT peptide array binding signal intensity,AgBzz1-D2,11.5
same,SPOT peptide array binding signal intensity,AgCyk3,≤ 0
same,SPOT peptide array binding signal intensity,AgFus1,≤ 0
same,SPOT peptide array binding signal intensity,AgHof1,7.25
same,SPOT peptide array binding signal intensity,AgHse1,≤ 0
same,SPOT peptide array binding signal intensity,AgLsb1,1
same,SPOT peptide array binding signal intensity,AgLsb4,2
same,SPOT peptide array binding signal intensity,AgMyo5,946
same,SPOT peptide array binding signal intensity,AgNbp2,25
same,SPOT peptide array binding signal intensity,AgRvs167,3.83
same,SPOT peptide array binding signal intensity,AgSho1,≤ 0
same,SPOT peptide array binding signal intensity,AgSla1-D1-D2,1
same,SPOT peptide array binding signal intensity,AgSla1-D3,≤ 0
same,SPOT peptide array binding signal intensity,CaAbp1-D1,36
same,SPOT peptide array binding signal intensity,CaAbp1-D2,24
same,SPOT peptide array binding signal intensity,CaBbc1,180
same,SPOT peptide array binding signal intensity,CaBem1-D1,17
same,SPOT peptide array binding signal intensity,CaBzz1-D1,30
same,SPOT peptide array binding signal intensity,CaBzz1-D2,21
same,SPOT peptide array binding signal intensity,CaCyk3,7.5
same,SPOT peptide array binding signal intensity,CaFus1,55.5
same,SPOT peptide array binding signal intensity,CaHof1,2
same,SPOT peptide array binding signal intensity,CaHse1,1.25
same,SPOT peptide array binding signal intensity,CaLsb1,0.5
same,SPOT peptide array binding signal intensity,CaLsb4,77
same,SPOT peptide array binding signal intensity,CaMyo5,87.2
same,SPOT peptide array binding signal intensity,CaNbp2,40.5
same,SPOT peptide array binding signal intensity,CaRvs167,17.8
same,SPOT peptide array binding signal intensity,CaRvs167-3,≤ 0
same,SPOT peptide array binding signal intensity,CaSho1,10.5
same,SPOT peptide array binding signal intensity,CaSla1-D1-D2,210
same,SPOT peptide array binding signal intensity,CaSla1-D3,106
same,SPOT peptide array binding signal intensity,ScAbp1,≤ 0

# Reference: the supplement of paper PMC4466140
